Our source for the inhibition values is PubChem BioAssay AID2315 (National Center for Advancing Translational Sciences (NCATS), 2010).

The campaign covered roughly 290,000 compounds. About 27,000 (9.3%) were called active. The full list was thinned out, with actives kept by preference. Unmarked numbers belong to inactive results. Cut-off read from the data, not from the text of the source: active = inhibition mostly above about 28% (no sharp cut-off); inactive = mostly below about 43%.

One may read the inhibition as the change of the read-out against control, counted positive when it falls.

The test can be described thus: A qHTS for Small Molecule Inhibitors of Shiga Toxin. For inhibition: 0% is about no effect. As to conditions: Vero cells, Shiga toxin protein synthesis inhibition reporter; at 38.7 µM, hits give high values. (In general: qHTS replaces the single test concentration by a dilution series.)
On to `O=C(Nc1nc2ccc([N+](=O)[O-])cc2s1)c1ccncc1`, for which the inhibition was 35%.

With `C#CCNc1ccc(C(=O)OCC)cc1`, the inhibition is 58.3% (active). In the case of `Cc1ccc(S(=O)(=O)N2CCC(Oc3ccc(-n4cnnn4)cc3)CC2)cc1` it was 1.93%. Consider `O=C(Nc1cccc(CCc2ccccn2)c1)c1ccc(Cl)cc1`, for which the inhibition is 22.8%.

As for `COc1ccc2[nH]c(C(=O)N3CCN(C)CC3)c(C)c2c1`, the inhibition was -9.68%. With `Cc1cccc(S(=O)(=O)N2CN(CC3CCCO3)c3nc4ccccc4nc32)c1` (stereo unspecified), the inhibition is -6.17%. `CCc1ccc(NC(=O)c2ccc(Cn3cc([N+](=O)[O-])cn3)cc2)cc1`: the inhibition was 51.8%. In the case of `Nc1nc(NCc2ccccc2)n(-c2ccccc2)n1` it was -6.24%; in that of `COc1cccc(CN(C)CC2CCCN(CCc3ccc(Cl)cc3)C2)c1OC` (stereo unspecified), -3.67%; in that of `COC(=O)c1ccc(CSc2nc3cc(Cl)ccc3o2)cc1`, -12.3%.

Turning to `N#Cc1c(-c2ccccc2)nc(SCc2ccc([N+](=O)[O-])cc2)[nH]c1=O`, the inhibition was -3.91%. With `Cc1ccc(NC(=O)CCC(=O)N/N=C/c2ccco2)c(C)c1`, the inhibition is 9.07%. Turning to `Cc1ccc(-n2c(SCC(=O)N3CCC(C(=O)O)CC3)nc3ccccc3c2=O)cc1C`, the inhibition is 45.4% (active). The value for `O=C(CNC(=O)c1ccc(-c2ccccc2)cc1)OCc1ccc(Cl)cc1` was -7.89%; that for `CCC(C)[C@H]1COCCS(=O)(=O)N1Cc1ccc(C)cc1` (stereo partly specified) was -2.97%; that for `COC(=O)c1c(C)[nH]c(C(=O)/C=C/c2ccc(Cl)cc2)c1C` was 54.7% (active). As to `O=C(NCc1ccccc1Cl)C1CCN(c2ncnc3c2nc2n3CCCCC2)CC1`, the inhibition is -9.78%.

Turning to `O=C(CN1CCN(S(=O)(=O)c2ccc(Cl)s2)CC1)NCc1ccc(Cl)cc1`, the inhibition was 34.8% (active). The value for `COc1ccc(/C=C2\SC(=N)N(c3ccc(F)cc3)C2=O)cc1` was -5.41%; that for `COc1cc2ccccc2cc1C(=O)Nc1ccccc1C` was 32.5% (active). In the case of `CCCCC[C@H]1CN(C2CCCCC2)C(=O)[C@@H]1CC(=O)NCc1ccc(OC)cc1`, the inhibition was -2.81%. The value for `Cc1cccc(NC(=S)N2CCC(c3nc4ccccc4s3)CC2)c1` was -9.34%. In the case of `Cc1nc(Nc2ccc3c(c2)OCCO3)c2nnn(Cc3ccccc3Cl)c2n1`, the inhibition is 153% (active). In the case of `Cc1cccc(NC(=S)NCCN(C2CCCCC2)C2CCCC2)c1` it was 19.2%; in that of `O=C(COc1ccccc1)NCCc1nc2ccccc2[nH]1`, -37.8%; in that of `COc1ccc(-c2noc(CN(C)S(=O)(=O)c3ccc(C)cc3)n2)cc1`, -3.7%.

In the case of `CN(C(=O)CSc1nc(C2CC2)nc2ccccc12)c1nc(-c2ccccc2)cs1`, the inhibition was 14.4%. On to `COc1cccc(CNC(=O)CN(C)S(=O)(=O)c2ccc3c(c2)c(=O)n(C)c(=O)n3C)c1`, for which the inhibition is 18.4%.

With `O=C(Nc1ccc(C(=O)O)c(O)c1)c1ccccc1`, the inhibition is 2.52%.

`O=C(NCCc1c[nH]c2ccccc12)C(=O)NCC1CCCO1` (stereo unspecified): the inhibition is -8.17%. `COc1ccc(/C(C)=N/NC(=O)c2ccc3nc[nH]c3c2)cc1`: the inhibition is -11.9%. `Cc1cc(NS(=O)(=O)c2ccc(NC(=O)c3cccnc3)cc2)nc(C)n1`: the inhibition was 2.23%.

Regarding `COc1cccc(S(=O)(=O)NCc2ccc(C(=O)NCc3ccccn3)cc2)c1`, the inhibition is -7.83%. Consider `CC1=C(C(=O)Nc2ccccc2)SCCO1`, for which the inhibition was 52.1% (active). Turning to `COc1ccc(NC(=S)N2CCC(NC(=O)c3cccc(F)c3)CC2)cc1`, the inhibition is -12.4%. The value for `CCOc1ccc2[nH]c(C(=O)N/N=C/c3cccc(OC)c3OC)cc2c1` was 14%; that for `O=C(NCCCc1ccccc1)C(=O)c1c[nH]c2ccccc12` was 34.9%; that for `COc1cc(C(=O)NC(=S)NCc2ccco2)cc(OC)c1OC` was -9.57%.

As to `COc1ccc(NC(=O)CN2C(=O)COc3ccc(S(=O)(=O)N4CCOCC4)cc32)c(OC)c1`, the inhibition is -2.93%. For the molecule `O=C(COc1ccccc1Cl)N1CCCCCCC1`, the inhibition is 36.9%. In the case of `CCn1c(SCC(=O)NC2CCCC2)nnc1-c1ccoc1C` it was -5.62%; in that of `Oc1ccc2nc(Cc3ccccc3)[nH]c2c1`, 54.8%; in that of `Cc1ccc(CS(=O)(=O)CCC(=O)NCc2ccc(F)cc2)cc1`, -8.45%. Take `COc1cccc(NC(=S)NCc2ccco2)c1`: the inhibition was -1.12%. For the molecule `COc1ccccc1C(=O)N/C(=C/c1ccco1)C(=O)Nc1ccc(C(=O)O)cc1`, the inhibition is -2.72%. The value for `Cc1ccc(S(=O)(=O)NC(=O)c2cccc(C)c2)cc1` was 18.1%.

As for `CCOC(=O)NNC(=O)c1ccc(Cl)cc1`, the inhibition was 11.6%. In the case of `CC(C)(C)OC(=O)N/N=C/c1ccc(C(=O)O)cc1` it was 51.6% (active); in that of `c1ccc(-c2nccc(-c3ccc(-n4cnc5ccccc54)cc3)n2)nc1`, -13.3%; in that of `COc1ccc(C(=O)/C=C/c2ccc(OC3CSC3)cc2)cc1`, 2.97%. For `CCn1c(SCC(=O)Nc2ccc(S(=O)(=O)Nc3onc(C)c3C)cc2)nnc1-c1ccccc1`, the inhibition is -13.6%.

Consider `CC(C)CC(=O)Nc1nnc(S(=O)(=O)N(C)c2ccc(Cl)cc2)s1`, for which the inhibition was -4.79%. In the case of `COc1cc(NS(=O)(=O)c2ccc(NC(=S)NC(=O)c3ccc(Br)cc3)cc2)ncn1`, the inhibition is -2.95%.

Turning to `Cc1cc2c(c(=O)n1Cc1ccccc1)C1O[C@](CCCCN3C(=O)c4ccccc4C3=O)(Cc3ccccc31)O2`, the inhibition result was “inactive”. In the case of `O=C(Nc1cccc(Cl)c1)Nc1nnc(-c2ccccc2)o1` it was -12.3%. For the molecule `COc1ccc(COC(=O)N/N=C(\C)CC(=O)Nc2ccc(Cl)cc2)cc1`, the inhibition is -3.95%. Turning to `COc1ccc(C2Nc3ccccc3C(=O)N2c2ccc(Cl)cc2)cc1Cn1cc([N+](=O)[O-])cn1` (stereo unspecified), the inhibition is 115% (active). As to `COc1ccc(C(C(=O)NC2CCCC2)N(CCCO)C(=O)Cn2nnc(-c3ccc(C)o3)n2)cc1` (stereo unspecified), the inhibition was -6.08%. For `CC(=O)N1CCC(C(=O)OCc2ccc(Cl)cc2)(c2ccccc2)CC1`, the inhibition was -6.33%.

Take `O=C(Nc1nnc(-c2ccccc2F)s1)c1ccccc1F`: the inhibition was 58% (active). In the case of `CC(=O)NC(CC(=O)Nc1nc(-c2ccccc2)c(C(C)=O)s1)c1ccccc1` (stereo unspecified) it was -5.9%.
